Our source for the Potency, viability change, negative = cytotoxic and activity change, negative = cytotoxicity values is PubChem BioAssay (Tox21).

Records with an inconclusive call do not appear. A number with no mark means an inactive call. The source made the active and inactive calls. Calls follow the shape of the dose curve; as a rule, active = well fitted cell-killing curve with a large enough effect in the repeat runs; inconclusive = weak or mixed curves, or effect the other way; inactive = flat fitted curve, though single readings scatter.

The nature of assay [1]: cAMP Responsive Elements (CRE) small molecule antagonists, cell-based qHTS assay: qHTS cell viability counter screen (AID 2060913). Also: nearly all actives have a fitted effect of over 40% in size. The settings on record: CRE-bla HEK293T viability, CellTiter-Glo luminescence, 5 h; series mostly up to 92.4 µM. The procedure, abridged:
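HEK293T CRE-bla, 2,000 cells/well, 18 h preincubation; cpd in DMSO + NKH477 0.25 uM final, 3 h 37 C/5% CO2; LiveBLAzer 2 h RT, then CellTiter-Glo 30 min RT, luminescence.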
For orientation: In qHTS, concentration-response curves come from the screen itself.

The nature of assay [2]: cAMP Responsive Elements (CRE) small molecule agonists, cell-based qHTS assay: qHTS cell viability counter screen (AID 2060914). Also: nearly all actives have a fitted effect of over 50% in size. The settings on record: CRE-bla HEK293T viability, CellTiter-Glo luminescence, 5 h; series mostly up to 92.4 µM. A digest of the protocol:
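In the same wells as the reporter read, viability of CRE-bla HEK 293T cells was quantified by CellTiter-Glo luminescence after a 3 h compound exposure.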
% is scaled to controls: 0 for no effect and ±100 for the full control effect.

As for `Cc1cc(Cc2ccc(N)c(C)c2)ccc1N`, the Potency entry in assay [1] and in assay [2] was “inactive” in each case.
On to `CCN(CCN)c1cccc(C)c1`, for which the Potency entry in assay [1] and in assay [2] was “inactive” each time.
As for `O=C(O)c1cn(C2CC2)c2cc(Cl)c(F)cc2c1=O`, the Potency result in assay [1] and in assay [2] was “inactive” each time.
With `CC(CCc1ccc2c(c1)OCO2)NN` (centres undefined), the Potency entry in assay [1] and in assay [2] was “inactive” in each case.
In the case of `O=S(=O)(O)c1ccc(O)cc1`, the Potency entry in assay [1] and in assay [2] was “inactive” in each case.
Take `CCCc1cc(=O)[nH]c(=S)[nH]1`: the Potency result in assay [1] and in assay [2] was “inactive” in each case.
With `CN(C)C=O`, the Potency entry in assay [1] and in assay [2] was “inactive” throughout.
Consider `CC(=O)CC(c1ccc([N+](=O)[O-])cc1)c1c(O)c2ccccc2oc1=O` (centres undefined), for which the Potency result in assay [1] and in assay [2] was “inactive” in each case.
In the case of `[O]=[Mo](=[O])=[O]`, in assay [1], the viability change, negative = cytotoxic is 13.7% [at 18.9 µM]. In addition, the activity change, negative = cytotoxicity in assay [2] was -14.6% [at 18.9 µM].
As for `O=C1NC(=O)C2CC=CCC12` (centres undefined), the Potency entry in assay [1] and in assay [2] was “inactive” throughout.
Consider `CN(C)CCC=C1c2ccccc2C=Cc2ccccc21`, for which the Potency result in assay [1] and in assay [2] was “inactive” throughout.
Take `CCCCCCCCCCCC[N+](C)(C)CCCS(=O)(=O)[O-]`: the Potency entry in assay [1] and in assay [2] was “inactive” throughout.
Regarding `CC(C(=O)O)c1ccc2c(c1)Cc1cccnc1O2` (centres undefined), the Potency result in assay [1] and in assay [2] was “inactive” throughout.
Regarding `CCCCOC(=O)[C@@H](C)Oc1ccc(Oc2ccc(C(F)(F)F)cn2)cc1`, the Potency entry in assay [1] and in assay [2] was “inactive” throughout.
On to `NC(=O)N(O)[C@@H]1COc2cc(OCc3ccccc3)ccc21`, for which the Potency entry in assay [1] and in assay [2] was “inactive” each time.
`NC[C@H]1O[C@H](O[C@H]2[C@H](O)[C@@H](O[C@H]3O[C@H](CO)[C@@H](O)[C@H](N)[C@H]3O)[C@H](N)C[C@@H]2N)[C@H](O)[C@@H](O)[C@@H]1O`: the viability change, negative = cytotoxic in assay [1] is -0.639% [at 8.39 µM]. Besides, the activity change, negative = cytotoxicity in assay [2] is 14.7% [at 8.39 µM].
For `O=[N+]([O-])c1cccc(S(=O)(=O)NCCNS(=O)(=O)c2cccc([N+](=O)[O-])c2)c1`, the Potency result in assay [1] and in assay [2] was “inactive” in each case.
For `Cc1ccc2ccc(Cl)cc2n1`, the Potency entry in assay [1] and in assay [2] was “inactive” in each case.
In the case of `CO[C@@H]1[C@@H](OC(N)=O)[C@@H](O)[C@H](Oc2ccc3c(O)c(NC(=O)c4ccc(O)c(CC=C(C)C)c4)c(=O)oc3c2C)OC1(C)C`, the Potency entry in assay [1] and in assay [2] was “inactive” in each case.
Regarding `Clc1cccc(-c2cc(Cl)cc(Cl)c2)c1`, the Potency entry in assay [1] and in assay [2] was “inactive” throughout.
Regarding `CCCCOC(=O)CCCCCCCC(=O)OCCCC`, the Potency entry in assay [1] and in assay [2] was “inactive” each time.
As for `C=C(C)C(=O)O`, the Potency entry in assay [1] and in assay [2] was “inactive” in each case.
Take `COc1ncnc(NS(=O)(=O)c2ccc(N)cc2)c1OC`: the Potency result in assay [1] and in assay [2] was “inactive” each time.
For the molecule `ON(Cc1ccccc1)Cc1ccccc1`, the Potency entry in assay [1] and in assay [2] was “inactive” throughout.
As to `CC(=O)OC[C@H]1O[C@@H](OC(C)=O)[C@H](OC(C)=O)[C@@H]1OC(C)=O`, the Potency entry in assay [1] and in assay [2] was “inactive” throughout.
As to `CCc1nn(C2CCCCC2)c2cc(C3(C#N)CCC(C(=O)O)CC3)ccc12` (centres undefined), the Potency entry in assay [1] and in assay [2] was “inactive” each time.
Consider `O=C(c1ccc(O)cc1)c1ccc(O)cc1`, for which the Potency result in assay [1] and in assay [2] was “inactive” each time.
`COc1ccc(C2CNC(=O)C2)cc1OC1CCCC1` (centres undefined): the Potency entry in assay [1] and in assay [2] was “inactive” in each case.
Turning to `CC(C)(CO)[N+](=O)[O-]`, the Potency result in assay [1] and in assay [2] was “inactive” each time.
On to `Brc1ccc(Oc2ccc(Br)cc2)cc1`, for which the Potency entry in assay [1] and in assay [2] was “inactive” in each case.
With `CC(=O)OCC(=O)Nc1cc(C#N)cc(NC(=O)COC(C)=O)c1Cl`, the Potency entry in assay [1] and in assay [2] was “inactive” each time.
For the molecule `CC1(C)C(=O)NC(=O)N1CO`, the Potency entry in assay [1] and in assay [2] was “inactive” in each case.
With `OC[C@H]1O[C@H](O[C@]2(CCl)O[C@H](CCl)[C@@H](O)[C@@H]2O)[C@H](O)[C@@H](O)[C@H]1Cl`, the Potency result in assay [1] and in assay [2] was “inactive” each time.
Turning to `COc1ccc(-c2cc(=O)c3c(O)cc(O[C@@H]4O[C@H](CO[C@@H]5O[C@@H](C)[C@H](O)[C@@H](O)[C@H]5O)[C@@H](O)[C@H](O)[C@H]4O)cc3o2)cc1O`, the Potency entry in assay [1] and in assay [2] was “inactive” each time.
`O=[N+]([O-])c1ccc(Cl)cc1Cl`: the Potency result in assay [1] and in assay [2] was “inactive” throughout.
`CCCCCCCCN(C)C`: the Potency result in assay [1] and in assay [2] was “inactive” in each case.
For `CCCCCCCCCCCCCCN(CCO)CCO`, the Potency entry in assay [1] and in assay [2] was “inactive” each time.
For `CCOC(=O)CN1CCCC1=O`, the Potency entry in assay [1] and in assay [2] was “inactive” in each case.
On to `C[C@H](CCC(=O)O)[C@H]1CC[C@H]2[C@@H]3[C@H](O)C[C@@H]4C[C@H](O)CC[C@]4(C)[C@H]3CC[C@]12C`, for which the Potency entry in assay [1] and in assay [2] was “inactive” throughout.
Turning to `CC(C)(C)c1nnc(NS(=O)(=O)c2ccc(N)cc2)s1`, the Potency entry in assay [1] and in assay [2] was “inactive” in each case.
With `CCOc1cc(OCC)c(C(C)=O)cc1OCC`, the Potency result in assay [1] and in assay [2] was “inactive” in each case.
Take `CC(=O)OCCc1ccccc1`: the Potency result in assay [1] and in assay [2] was “inactive” throughout.
In the case of `O=C1Nc2ccccc2C1=O`, the Potency result in assay [1] and in assay [2] was “inactive” in each case.
Turning to `CCCCCCCCCCCCCCCCCCOS(=O)(=O)O`, the Potency result in assay [1] and in assay [2] was “inactive” throughout.
For the molecule `CCCCCCCCC=O`, the Potency result in assay [1] and in assay [2] was “inactive” each time.
On to `O=S(=O)(O)C(F)(F)F`, for which the Potency entry in assay [1] and in assay [2] was “inactive” each time.
`CN1CCN(C2=Nc3ccccc3Oc3ccc(Cl)cc32)CC1`: the Potency entry in assay [1] and in assay [2] was “inactive” in each case.
